Measurements from PubChem BioAssay AID1159580 (chemical genetic matrix, 2015).
“And” between values parts separate entries of the source, which are not always exact repeats. Equal values may be shown once. The whole screen tested about 5,500 compounds, of which about 2,000 (36%) were called active. Roughly 18% stayed inconclusive and do not appear here. Cut-off read from the data, not from the text of the source: active = normalized growth mostly below about 0.91 (no sharp cut-off); inconclusive = no clear call, values can overlap the other calls; inactive = mostly above about 0.92. This is one part of the list.

Experiment: chemical genetic growth profiling, strain panel (AID 1159580);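 note: tested at 20 µM; growth read once vehicle control cultures reached saturation at 30 °C; 1 = growth at the plate median or of vehicle wells; lower values mean less growth of the strain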
Settings: S. cerevisiae deletion strains, growth OD

Measured: normalized growth

Cc1cc(OC(=O)c2c(C)cc(O)cc2O)cc(O)c1C(=O)O
inactive: locus YAL021C, strain ccr4, stronger effect = lower value 1.02 | locus YAL026C, strain drs2, stronger effect = lower value 0.991 | locus YAL030W, strain snc1, stronger effect = lower value 0.995 | locus YBL061C, strain skt5, stronger effect = lower value 0.973 | locus YBR009C, strain hhf1, stronger effect = lower value 0.991 | locus YBR021W, strain FUR4, stronger effect = lower value 1.01 | locus YBR023C, strain chs3, stronger effect = lower value 0.978 | locus YBR171W, strain sec66, stronger effect = lower value 0.988 | locus YBR229C, strain ROT2, stronger effect = lower value 1.01 | locus YBR231C, strain swc5, stronger effect = lower value 0.992 | locus YBR279W, strain paf1, stronger effect = lower value 0.997 | locus YCL011C, strain gbp2, stronger effect = lower value 0.991 | locus YCL016C, strain dcc1, stronger effect = lower value 0.992 | locus YCL029C, strain bik1, stronger effect = lower value 1 | locus YCL061C, strain MRC1, stronger effect = lower value 0.989 | locus YCL069W, strain vba3, stronger effect = lower value 0.998 | locus YCR088W, strain abp1, stronger effect = lower value 0.997 | locus YDL005C, strain med2, stronger effect = lower value 0.983 | locus YDL035C, strain GPR1, stronger effect = lower value 1 | locus YDL040C, strain nat1, stronger effect = lower value 0.98 | locus YDL074C, strain BRE1, stronger effect = lower value 0.999 | locus YDL101C, strain DUN1, stronger effect = lower value 1.01 | locus YDL134C, strain PPH21, stronger effect = lower value 0.99 | locus YDL185W, strain tfp1, stronger effect = lower value 1 | locus YDL192W, strain arf1, stronger effect = lower value 0.979 | locus YDR001C, strain nth1, stronger effect = lower value 1 | locus YDR069C, strain doa4, stronger effect = lower value 0.966 | locus YDR101C, strain arx1, stronger effect = lower value 0.977 | locus YDR137W, strain rgp1, stronger effect = lower value 0.985 | locus YDR159W, strain sac3, stronger effect = lower value 0.987 | locus YDR162C, strain NBP2, stronger effect = lower value 1.01 | locus YDR195W, strain ref2 0.962 | locus YDR297W, strain sur2, stronger effect = lower value 0.99 | locus YDR318W, strain mcm21, stronger effect = lower value 0.981 | locus YDR334W, strain swr1, stronger effect = lower value 0.987 | locus YDR335W, strain msn5, stronger effect = lower value 1.01 | locus YDR388W, stronger effect = lower value 1.02 | locus YDR392W, strain spt3, stronger effect = lower value 0.991 | locus YDR502C, strain sam2, stronger effect = lower value 0.979 | locus YEL003W, strain gim4, stronger effect = lower value 0.972 | locus YEL037C, strain rad23, stronger effect = lower value 1 | locus YEL061C, strain CIN8 (second series), stronger effect = lower value 0.993 | locus YEL061C, strain CIN8, stronger effect = lower value 1.01 | locus YER015W, strain faa2, stronger effect = lower value 0.986 | locus YER016W, strain bim1, stronger effect = lower value 0.993 | locus YER110C, stronger effect = lower value 1.01 | locus YER111C, strain swi4, stronger effect = lower value 0.974 | locus YER155C, strain BEM2 (second series), stronger effect = lower value 0.966 | locus YER155C, strain BEM2, stronger effect = lower value 1.02 | locus YER167W, strain BCK2, stronger effect = lower value 1.01 | locus YFR010W, strain ubp6, stronger effect = lower value 0.968 | locus YGL078C, strain dbp3, stronger effect = lower value 0.967 | locus YGL086W, strain mad1, stronger effect = lower value 0.972 | locus YGL167C, strain pmr1, stronger effect = lower value 0.972 | locus YGL173C, strain kem1, stronger effect = lower value 0.981 | locus YGL227W, strain vid30, stronger effect = lower value 0.996 | locus YGL240W, strain doc1, stronger effect = lower value 0.957 | locus YGL248W, strain PDE1, stronger effect = lower value 1 | locus YGL253W, strain hxk2, stronger effect = lower value 0.99 | locus YGR135W, strain pre9, stronger effect = lower value 0.973 | locus YGR252W, strain gcn5, stronger effect = lower value 0.935 | locus YHR013C, strain ard1, stronger effect = lower value 0.966 | locus YHR027C, strain rpn1, stronger effect = lower value 1.01 | locus YHR030C, strain SLT2, stronger effect = lower value 0.976 | locus YHR079C, strain IRE1 (second series), stronger effect = lower value 1 | locus YHR079C, strain IRE1, stronger effect = lower value 0.968 | locus YHR094C, strain hxt1, stronger effect = lower value 1.02 | locus YHR129C, strain ARP1, stronger effect = lower value 0.997 | locus YHR142W, strain chs7, stronger effect = lower value 1 | locus YHR200W, strain rpn10, stronger effect = lower value 0.985 | locus YIL066C, strain RNR3, stronger effect = lower value 1.01 | locus YIL073C, strain SPO22, stronger effect = lower value 1.01 | locus YIL125W, strain kgd1, stronger effect = lower value 0.995 | locus YIR030C, strain dcg1, stronger effect = lower value 1 | locus YJL092W, strain hpr5, stronger effect = lower value 0.989 | locus YJL095W, strain BCK1 (second series), stronger effect = lower value 0.986 | locus YJL095W, strain BCK1, stronger effect = lower value 0.991 and 0.996 | locus YJL115W, strain asf1, stronger effect = lower value 0.987 | locus YJL129C, strain trk1, stronger effect = lower value 0.983 | locus YJL134W, strain LCB3, stronger effect = lower value 1.02 | locus YJL154C, strain vps35, stronger effect = lower value 0.993 | locus YJL164C, strain tpk1, stronger effect = lower value 1.02 | locus YJL166W, strain qcr8, stronger effect = lower value 0.987 | locus YJL168C, strain set2, stronger effect = lower value 1 | locus YJL187C, strain SWE1 (second series), stronger effect = lower value 0.993 | locus YJL187C, strain SWE1, stronger effect = lower value 1 | locus YJR043C, strain POL32, stronger effect = lower value 1 | locus YJR066W, strain TOR1, stronger effect = lower value 0.894 | locus YJR075W, strain HOC1, stronger effect = lower value 1.01 | locus YKL009W, strain mrt4, stronger effect = lower value 0.991 | locus YKL068W, stronger effect = lower value 1.02 | locus YKL085W, strain MDH1 (second series), stronger effect = lower value 1 | locus YKL085W, strain MDH1, stronger effect = lower value 1 | locus YKL160W, strain elf1, stronger effect = lower value 1.02 | locus YKL190W, strain CNB1, stronger effect = lower value 1.01 | locus YKR001C, strain vps1, stronger effect = lower value 0.98 | locus YKR026C, strain gcn3, stronger effect = lower value 0.983 | locus YKR091W, strain srl3, stronger effect = lower value 0.992 | locus YLL001W, strain dnm1, stronger effect = lower value 1.01 | locus YLL026W, stronger effect = lower value 0.991 | locus YLL041C, strain sdh2, stronger effect = lower value 0.972 | locus YLR027C, strain aat2, stronger effect = lower value 0.99 | locus YLR039C, strain RIC1, stronger effect = lower value 0.914 | locus YLR058C, strain SHM2, stronger effect = lower value 0.992 | locus YLR102C, strain apc9, stronger effect = lower value 1.01 | locus YLR113W, strain HOG1, stronger effect = lower value 1.01 | locus YLR221C, strain rsa3, stronger effect = lower value 0.979 | locus YLR258W, strain gsy2, stronger effect = lower value 0.992 | locus YLR262C, strain YPT6 (second series), stronger effect = lower value 1.01 | locus YLR262C, strain YPT6, stronger effect = lower value 0.989 | locus YLR268W, strain sec22, stronger effect = lower value 0.983 | locus YLR320W, strain mms22, stronger effect = lower value 0.975 | locus YLR330W, strain CHS5, stronger effect = lower value 1.01 | locus YLR342W, strain FKS1 (second series), stronger effect = lower value 1.01 | locus YLR342W, strain FKS1, stronger effect = lower value 0.991 | locus YLR357W, strain rsc2, stronger effect = lower value 0.984 | locus YLR370C, strain arc18, stronger effect = lower value 0.978 | locus YLR371W, strain rom2, stronger effect = lower value 1 | locus YLR384C, strain iki3, stronger effect = lower value 0.963 | locus YLR418C, strain cdc73, stronger effect = lower value 0.951 | locus YML016C, strain PPZ1, stronger effect = lower value 1.01 | locus YML032C, strain rad52, stronger effect = lower value 0.979 | locus YML120C, strain ndi1, stronger effect = lower value 0.994 | locus YML124C, strain tub3, stronger effect = lower value 1 | locus YMR058W, strain fet3, stronger effect = lower value 0.99 | locus YMR078C, strain ctf18, stronger effect = lower value 1 | locus YMR125W, strain sto1, stronger effect = lower value 0.992 | locus YMR129W, stronger effect = lower value 0.996 | locus YMR205C, strain PFK2, stronger effect = lower value 1.03 | locus YMR223W, strain ubp8, stronger effect = lower value 0.975 | locus YMR231W, strain pep5, stronger effect = lower value 0.955 | locus YMR307W, strain GAS1, stronger effect = lower value 0.988 | locus YNL067W, strain RPL9B, stronger effect = lower value 1 | locus YNL071W, strain lat1, stronger effect = lower value 1.02 | locus YNL153C, strain GIM3, stronger effect = lower value 0.985 | locus YNL183C, strain NPR1, stronger effect = lower value 0.933 | locus YNL209W, strain ssb2, stronger effect = lower value 0.996 | locus YNL233W, strain BNI4, stronger effect = lower value 0.989 | locus YNL248C, strain rpa49, stronger effect = lower value 0.992 | locus YNL250W, strain rad50, stronger effect = lower value 1.03 | locus YNL271C, strain bni1, stronger effect = lower value 1.01 | locus YNL298W, strain CLA4, stronger effect = lower value 0.986 | locus YNL307C, strain MCK1, stronger effect = lower value 1 | locus YNL322C, strain KRE1 (second series), stronger effect = lower value 0.974 | locus YNL322C, strain KRE1, stronger effect = lower value 0.986 | locus YNR049C, strain mso1, stronger effect = lower value 0.975 | locus YNR052C, strain pop2, stronger effect = lower value 0.978 | locus YOL006C, strain TOP1, stronger effect = lower value 1.08 | locus YOL012C, strain htz1 1.01 | locus YOL147C, strain pex11, stronger effect = lower value 1.01 | locus YOR001W, strain rrp6, stronger effect = lower value 0.96 | locus YOR061W, strain CKA2, stronger effect = lower value 1.01 | locus YOR069W, strain VPS5, stronger effect = lower value 1.01 | locus YOR070C, strain gyp1, stronger effect = lower value 1 | locus YOR080W, strain dia2, stronger effect = lower value 0.975 | locus YOR083W, strain WHI5, stronger effect = lower value 1.03 | locus YOR106W, strain vam3, stronger effect = lower value 1.03 | locus YOR136W, strain idh2, stronger effect = lower value 1.01 | locus YOR144C, strain elg1, stronger effect = lower value 1.01 | locus YOR184W, strain ser1, stronger effect = lower value 0.973 | locus YOR231W, strain MKK1, stronger effect = lower value 0.974 | locus YOR265W, strain rbl2, stronger effect = lower value 0.991 | locus YOR270C, strain vph1, stronger effect = lower value 0.99 | locus YOR290C, strain snf2, stronger effect = lower value 0.969 | locus YOR316C, strain cot1, stronger effect = lower value 1.01 | locus YPL051W, strain arl3, stronger effect = lower value 0.993 | locus YPL078C, strain atp4, stronger effect = lower value 1.03 | locus YPL106C, strain sse1, stronger effect = lower value 0.99 | locus YPL240C, strain hsp82, stronger effect = lower value 0.974 | locus YPL241C, strain CIN2, stronger effect = lower value 1.02 | locus YPL256C, strain CLN2, stronger effect = lower value 1.01 | locus YPR119W, strain clb2, stronger effect = lower value 1.01 | locus YPR141C, strain kar3, stronger effect = lower value 1.02 | locus YPR163C, strain tif3, stronger effect = lower value 0.983 | locus YPR167C, strain met16, stronger effect = lower value 0.976 | strain wtn01, stronger effect = lower value 0.978
